Article PMC3315485, “Probing the Informational and Regulatory Plasticity of a Transcription Factor DNA–Binding Domain”

Biological target: T1, MarA RTR (Escherichia coli, UniProt P0ACH5 1-127, W40R;Q43T)
T1 sequence: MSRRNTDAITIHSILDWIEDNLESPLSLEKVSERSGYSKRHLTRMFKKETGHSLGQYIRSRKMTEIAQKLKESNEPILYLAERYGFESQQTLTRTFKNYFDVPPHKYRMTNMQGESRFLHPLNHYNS
Assay: MITOMI; MITOMI, 295 K (22 C); buffer, salt and pH not stated in the material; high values mean tight binding
Details: protein: ivt; label: fluorescent; dsDNA, one strand shown
Procedure, shortened: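 Association constants were determined by MITOMI and are expressed for each site relative to the site with the highest affinity for the same protein variant. The MarA protein variants were made with the RTS E. coli HY kit by in vitro transcription and translation and labelled through addition of tRNA-lys-bodipy-fl. Testing covered 64 synthesized mar binding site variants, with fluorescence read on Genepix at 295K.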

Sequence | binding signal
ATGCTACGTTTTGCTAAAT | 0.285 Ka relative to the best site of the variant
ATGTCACGTTTTGCTAAAT | 0.306 Ka relative to the best site of the variant
ATGGAACGTTTTGCTAAAT | 0.23 Ka relative to the best site of the variant
ATGTAGCGTTTTGCTAAAT | 0.685 Ka relative to the best site of the variant
ATGTGGCGTTTTGCTAAAT | 0.165 Ka relative to the best site of the variant
ATGTCCCGTTTTGCTAAAT | 0.848 Ka relative to the best site of the variant
ATGGACCGTTTTGCTAAAT | 0.154 Ka relative to the best site of the variant
ATGACTCGTTTTGCTAAAT | 0.469 Ka relative to the best site of the variant
ATGGCTCGTTTTGCTAAAT | 0.904 Ka relative to the best site of the variant
ATGGAGCGTTTTGCTAAAT | 0.191 Ka relative to the best site of the variant
ATGTGACGTTTTGCTAAAT | 0.173 Ka relative to the best site of the variant
ATGCAACGTTTTGCTAAAT | 0.188 Ka relative to the best site of the variant
ATGGCCCGTTTTGCTAAAT | 1 Ka relative to the best site of the variant
ATGCCTCGTTTTGCTAAAT | 0.235 Ka relative to the best site of the variant
ATGGGTCGTTTTGCTAAAT | 0.203 Ka relative to the best site of the variant
ATGAGACGTTTTGCTAAAT | 0.229 Ka relative to the best site of the variant

Sequence | binding signal
ATGCTTCGTTTTGCTAAAT | 0.723 Ka relative to the best site of the variant
ATGAATCGTTTTGCTAAAT | 0.214 Ka relative to the best site of the variant
ATGCAGCGTTTTGCTAAAT | 0.149 Ka relative to the best site of the variant
ATGTACCGTTTTGCTAAAT | 0.989 Ka relative to the best site of the variant
ATGCTCCGTTTTGCTAAAT | 0.201 Ka relative to the best site of the variant
ATGAGTCGTTTTGCTAAAT | 0.173 Ka relative to the best site of the variant
ATGTTGCGTTTTGCTAAAT | 0.518 Ka relative to the best site of the variant
ATGCGACGTTTTGCTAAAT | 0.24 Ka relative to the best site of the variant
ATGGGGCGTTTTGCTAAAT | 0.167 Ka relative to the best site of the variant
ATGATGCGTTTTGCTAAAT | 0.243 Ka relative to the best site of the variant
ATGACACGTTTTGCTAAAT | 0.249 Ka relative to the best site of the variant
ATGCCGCGTTTTGCTAAAT | 0.245 Ka relative to the best site of the variant
ATGGATCGTTTTGCTAAAT | 0.202 Ka relative to the best site of the variant
ATGAGCCGTTTTGCTAAAT | 0.27 Ka relative to the best site of the variant
ATGATACGTTTTGCTAAAT | 0.208 Ka relative to the best site of the variant
